# According to ChEMBL document CHEMBL3988442, “University of Dundee, Small-Polar-MMV Screening Library” (2021):
# Hit rate of the full screen: of about 66,000 compounds, about 960 (1.5%) showed an effect of 50% or more. This excerpt belongs to a sample that is enriched for strong results.
# Test system: Trypanosoma brucei
# Assay: Trypanosoma brucei 72 hour study
# Format: functional, organism-based
# Set-up: scale not given: in the data most compounds retested in dose-response had high values
smiles,measurement,setting,value
Cc1ccc(S(C)(=O)=O)cc1C(=O)NS(=O)(=O)c1cccs1,Percent Effect,"30.3 µM, […]",-1.699%
Cc1ccc(S(C)(=O)=O)cc1C(=O)NS(C)(=O)=O,Percent Effect,"30.3 µM, […]",76.39%
Cc1ccc(S(=O)(=O)Nc2ccc(C)c(C(=O)O)c2)s1,Percent Effect,"30 µM, 30.03 µM",-9.875%
Cc1ccc(C(=O)NS(C)(=O)=O)cc1S(C)(=O)=O,Percent Effect,"30 µM, 30.03 µM",7.017%
Cc1ccc(S(C)(=O)=O)cc1C(=O)NS(=O)(=O)c1ccc(Cl)cc1,Percent Effect,"30.3 µM, […]",-20.93%
Cc1ccc(S(=O)(=O)NC(=O)c2cc(S(C)(=O)=O)ccc2C)s1,Percent Effect,"30.3 µM, […]",94.94%
Cc1ccc(F)cc1S(=O)(=O)Nc1ccc2c(C(=O)O)c[nH]c2c1,Percent Effect,10 µM,-37.32%
Clc1ccccc1-c1cc(CNc2ncnc3c2CCNCC3)no1,Percent Effect,"30 µM, 30.03 µM",-18.38%
O=C(CCNC(=O)c1cnccn1)Nc1ncc[nH]1,Percent Effect,"30 µM, 30.03 µM",-39.01%
O=C(Nc1cccc2c1CCCC2)c1cccnc1N1CCCNCC1,Percent Effect,"30.3 µM, […]",-17.09%
same,Percent Effect,"10 mM, 10 mM as filed; unlikely as a test dose",-111.4%
CS(=O)(=O)NC[C@]12COC[C@H]1CN(C(=O)C1CCSCC1)C2,Percent Effect,"30.3 µM, […]",-61.89%
CNC(=O)c1cn[nH]c1C1CCN(Cc2ccccc2OC)C1 (centres undefined),Percent Effect,"30.3 µM, […]",0.9318%
CC(C)c1nnc(CN2CCCC3(CC2)CN(C)C(=O)O3)o1 (centres undefined),Percent Effect,"30 µM, 30.03 µM",-4.839%
CC(C)c1ccc(CN2CCCC3(CC2)CN(C)C(=O)O3)cc1 (centres undefined),Percent Effect,"30.3 µM, […]",97.32%
CC(C)c1ccc(CC(=O)N2CCCC3(CN(C)C(=O)O3)C2)cc1 (centres undefined),Percent Effect,"30.3 µM, […]",-36.52%
CN(C)C(=O)CO[C@H]1CN(Cc2nccs2)[C@@H]2COC[C@H]12.O=C(O)C(F)(F)F,Percent Effect,"30.3 µM, […]",-75.65%
Cc1cc2nc(C(C)C)cc(N(C)CC3CCCN(CCO)C3)n2n1 (centres undefined),Percent Effect,"30.3 µM, […]",9.548%
Cc1nc(CN2CCCC(CCc3c(F)cccc3F)C2)c[nH]1 (centres undefined),Percent Effect,"30 µM, 30.03 µM",77.03%
Cc1nc(CN2CCCC(CCc3ccccc3C)C2)c[nH]1 (centres undefined),Percent Effect,"30.3 µM, […]",-10.1%
Cc1nc(CN2CCCC(CCc3ccc(F)cc3F)C2)c[nH]1 (centres undefined),Percent Effect,"30 µM, 30.03 µM",47.76%
Cc1nc(CN2CCCC(CCc3ccc(F)c(F)c3)C2)c[nH]1 (centres undefined),Percent Effect,"30.3 µM, […]",50.38%
Cn1cc(CN2CCCC(CCc3ccc(F)c(F)c3)C2)cn1 (centres undefined),Percent Effect,"30 µM, 30.03 µM",-1.052%
Cc1nc(CN2CCCC(CCc3ccccc3F)C2)c[nH]1 (centres undefined),Percent Effect,"30.3 µM, […]",-5.303%
CN(C)[C@@H]1CCN(S(=O)(=O)C2CC2)[C@H]1Cc1ccccc1.O=C(O)C(F)(F)F,Percent Effect,"30.3 µM, […]",-33.03%
O=C1CCNc2ncc(-c3ccccc3Cl)cc2CN1C1CC1,Percent Effect,"30.3 µM, […]",10.61%
Cl.O=C(NCc1ccc(Cl)cc1)C1=NOC2(CCNC2)C1 (centres undefined),Percent Effect,"30 µM, 30.03 µM",4.958%
Cc1ccc(NC(=O)Nc2c[nH]c(=O)[nH]c2=O)c(C)c1,Percent Effect,"30 µM, 30.03 µM",-29.58%
Cc1cc(CN2CCC3(CC2)COC(COCC2CC2)C3)no1.O=C(O)C(F)(F)F (centres undefined),Percent Effect,"30.3 µM, […]",4.372%
Cc1cncc(CN2C[C@@H](O)[C@H](Oc3ccccc3)C2)c1,Percent Effect,"30.3 µM, […]",6.651%
c1ccc(-c2nnc(CN3C[C@@H]4CC[C@H](C3)N(CC3CCC3)C4)o2)cc1,Percent Effect,"30 µM, 30.03 µM",-46.57%
c1ccc(-c2cc(CN3C[C@@H]4CC[C@H](C3)N(CC3CC3)C4)on2)cc1,Percent Effect,"30 µM, 30.03 µM",-36.61%
c1ccc(-c2cc(CN3C[C@@H]4CC[C@H](C3)N(CC3CCC3)C4)on2)cc1,Percent Effect,"30 µM, 30.03 µM",58.21%
O=C(O)C(F)(F)F.O=C(O)C(F)(F)F.O=C(c1n[nH]c2c1CN(C1CCOCC1)CC2)N1CCCC1,Percent Effect,"30.3 µM, […]",-4.414%
CCOc1ccc(N(C)Cc2nnc(C3CC3)o2)cc1,Percent Effect,"30.3 µM, […]",-683%
CCOc1ccc(N(C)Cc2nnc(C)o2)cc1,Percent Effect,"30.3 µM, […]",-136.8%
CCOc1ccc(N(C)Cc2nc(C)c(C)o2)cc1,Percent Effect,"30.3 µM, […]",96.05%
CCn1ncc2c1C(COC)N(C(=O)CCc1ccccc1)CC2.O=C(O)C(F)(F)F (centres undefined),Percent Effect,"30.3 µM, […]",-62.76%
COC[C@@]12CC[C@@H](N3CCOCC3)C[C@H]1CCN(c1ncccc1F)C2,Percent Effect,"30.3 µM, […]",8.261%
COC[C@@]12CC[C@@H](N3CCOCC3)C[C@H]1CCN(c1ncccc1Cl)C2,Percent Effect,"30 µM, 30.03 µM",81.93%
COC[C@@]12CC[C@@H](N3CCOCC3)C[C@H]1CCN(c1ncccc1C)C2,Percent Effect,"30.3 µM, […]",-4.564%
Cl.Cl.O=C(CN1CCN(CC(O)C2CC2)CC1)NCc1ccccc1 (centres undefined),Percent Effect,"30.3 µM, […]",-20.63%
Cn1ccc(CN2CCCC23CCN(Cc2cccc(F)c2)CC3)n1.O=C(O)C(F)(F)F.O=C(O)C(F)(F)F,Percent Effect,"30.3 µM, […]",-80.78%
CCc1cc(C(F)(F)F)c2c(C3CCN(C(=O)COC)CC3)noc2n1,Percent Effect,"30.3 µM, […]",11.66%
O=C(N[C@@H]1CN(CCc2ccc(F)cc2)C[C@H]1O)c1cscn1,Percent Effect,"30.3 µM, […]",8.587%
O=C(O)C(F)(F)F.O=C(O)C(F)(F)F.O=C(c1cccnc1)N1CCn2cc(CN3CCCC3)nc2C1,Percent Effect,"30.3 µM, […]",-57.28%
N#Cc1ccc(C(=O)NCCCNc2ccc(C(F)(F)F)cn2)cc1,Percent Effect,"30 µM, 30.03 µM",0.4176%
N#CC1(C(=O)NCCCNc2ccc(C(F)(F)F)cn2)CCCC1,Percent Effect,"30 µM, 30.03 µM",104.7%
O=C(NCCCNc1ccc(C(F)(F)F)cn1)c1ccccc1,Percent Effect,10 µM,-30.72%
